# Assay outcomes (PubChem)
# IMPase cell inh = membrane-permeable compound that blocks inositol monophosphatase; CHO-M1 cells, IP1 accumulation, HTRF TR-FRET ratio; AID 901; P97697; 120,000 tested, under 10 active; inhibition (IP1 accumulation), % at 46.1 µM; active means well fitted curve in the direction sought with a large enough effect in the signal ratio, not every such curve was filed as active; inconclusive means small, poorly fitted or top-dose-only effect, or a change in a side signal; inactive means no such curve, though single readings can be large or run the other way; the % refers to the signal ratio;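 further: cells stimulated with carbachol in lithium chloride buffer; plate controls were DMSO basal wells for no effect and reference inhibitor wells for full effect; higher means more IMPase inhibition seen as more IP1 and lower FRET ratio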
#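 Carbachol-driven Gq signalling in CHO-M1 cells (2000/well) generates IP1. Compounds that block IMPase raise IP1 and so reduce the FRET signal from Eu-anti-IP1 and d2-IP1 after a 10 min room-temperature lysis.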
# HPGD inh = inhibitors of human 15-hydroxyprostaglandin dehydrogenase (HPGD). P15428. purified HPGD, NADH fluorescence kinetic, PGE2 substrate. Potency, µM, without a hit: at the highest dose activity change, negative = inhibition, usual class: inhibitors. 150,000 compounds, 4.3% hits; further: potency means the concentration at half of the fitted maximal effect
#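 NADH formation kinetics: reaction with 30 uM PGE2 and 1 mM NAD+ (final), 20 nM enzyme, Tris-HCl pH 8 with Tween 20, after 15 min compound preincubation at room temperature. Fluorescence change, last versus first of five reads.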
# ALDH1A1 inh = ALDH1A1 (human) enzyme inhibition. AID 1030. Purified ALDH1A1, NADH fluorescence, propionaldehyde substrate. Potency, µM (doses to about 75.3 µM), inactives show top-dose activity, negative = inhibition, most hits filed as inhibitors. 220,000 compounds, 7.3% hits;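 further: potency means the concentration at half of the fitted maximal effect; plate controls were no enzyme wells and a reference inhibitor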
# Target sequence (P00352 whole entry, looked up): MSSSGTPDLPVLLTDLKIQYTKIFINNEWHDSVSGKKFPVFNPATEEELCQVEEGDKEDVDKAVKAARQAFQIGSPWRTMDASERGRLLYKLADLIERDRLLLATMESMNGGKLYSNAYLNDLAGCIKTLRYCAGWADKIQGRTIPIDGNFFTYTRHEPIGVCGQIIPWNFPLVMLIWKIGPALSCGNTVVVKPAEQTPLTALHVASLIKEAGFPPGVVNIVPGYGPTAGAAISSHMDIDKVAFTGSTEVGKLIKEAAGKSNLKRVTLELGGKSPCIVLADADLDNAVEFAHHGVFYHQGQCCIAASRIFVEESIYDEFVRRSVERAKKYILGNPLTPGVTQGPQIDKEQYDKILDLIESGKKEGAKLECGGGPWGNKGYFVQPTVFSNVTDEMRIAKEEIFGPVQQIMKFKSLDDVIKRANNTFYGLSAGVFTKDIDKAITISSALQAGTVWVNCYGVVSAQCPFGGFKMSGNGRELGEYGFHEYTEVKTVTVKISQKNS
# * marks the source's active call; other numbers are inactive results; ? = inconclusive; · = not tested or not shown; ! = repeats disagree; [ ] = remark or other dose. An excerpt weighted towards active compounds, which were near 9% of everything screened. Unless noted, the call rests on the fitted dose curve; in most records, active means well fitted inhibition curve with a large enough effect (not every such curve was filed as active); inconclusive means small, poorly fitted or top-dose-only effect, or another doubt; inactive means no such curve, though single readings can be large or run the other way. Unless noted, on the % scale 0 is the no-effect control and ±100 the full control effect.
SMILES,IMPase cell inh,HPGD inh,ALDH1A1 inh
O=C(c1ccco1)N1CCC2(CC1)CCN(c1ccc(-c3ccccc3)cc1)CC2,·,-9%,-5%
S=C1NCCNC(=S)NCCOCCN1,·,·,9%
CC1CC(C)CN(CC(=O)NCCc2ccc(S(N)(=O)=O)cc2)C1 (stereo not given),·,·,18%
O=C(NCCCN1CCN(c2ccccc2F)CC1)c1nnc(Cc2ccc(Cl)cc2Cl)o1,3,·,·
COc1ccc(C=NCC2COc3ccccc3O2)cc1OC (stereo not given),-3,-19%,?
S=C(NC1CCCCC1)c1ccc2c(c1)OCO2,-2,20µM*,?
CCOC(=O)C(=O)/C(=C\N(C)C)c1onc(-c2ccccc2)c1C(=O)OC,-10[1.84 µM],-12%,?
Cn1cccc1C(=O)N1CCC2(CCCN(C(=O)Nc3ccccc3)C2)CC1,·,-2%,-5%
COc1ccc(NC(=O)CC(c2ccc(F)cc2)c2ccc(OC(C)C)cc2)cc1 (stereo not given),·,-4%,0.2µM*
Cc1ccc2oc(-c3cc(NC(=O)Cc4ccccc4)ccc3Cl)nc2c1,-16,·,·
COc1cccc(Nc2ncc3nc(CCc4ccccc4)c(=O)n(C4CC4)c3n2)c1,·,-5%,-1%
COC(=O)c1ccc(NC(=O)CN(C)Cc2cccc(F)c2)cc1,·,·,-9%
O=C(CN1CCN(c2ccc(F)cc2)CC1)c1cccs1,·,·,7.1µM*
Cc1ccc(S(=O)(=O)N(CC(=O)N2CCC(C)CC2)c2cccc(C)c2)cc1,12,-9%,11µM*
COc1nc(-c2ccccc2)c2c(c1C#N)CC(C)(C)OC2,4,-7%,?
CC(C)(C)c1ccc(-c2nnc(SCC(=O)Nc3sc4c(c3C#N)CCCC4)o2)cc1,·,-1%,0%
COC(=O)c1c(NC(=O)COc2ccc(Cl)cc2)sc(C)c1C,-1,·,·
COc1ccc(C(=O)Nc2cc(-c3nc4ncccc4o3)ccc2C)cc1Br,-21,·,·
O=C(CP(=O)(O)CC(=O)c1ccccc1)c1ccccc1,·,·,8%
COc1ccc(C(=O)N2CCN(c3cccc(Cl)c3)CC2)cc1,8,4%,4%
CCOc1cc(C2c3c(oc4ccccc4c3=O)C(=O)N2Cc2ccccc2Cl)ccc1O (stereo not given),13,·,·
O=C(NC1(C(F)(F)F)NC(=O)N(CCc2ccccc2)C1=O)c1ccccc1F (stereo not given),-3,·,·
COc1ccc(C(=O)N2CCC3(CCCN(Cc4nccs4)C3)CC2)cc1,·,-11%,-4%
O=C(/C=C/c1ccco1)NCc1ccc2c(c1)OCO2,·,·,20µM*
O=c1[nH]c(SCc2ccc(Cl)cc2)nc2c1CCC2,-5,4.5µM*,-5%
SMILES,IMPase cell inh,HPGD inh,ALDH1A1 inh
O=c1cc(-c2ccccc2O)oc2cc(O)cc(O)c12,6,-30%,-14%
CC1(C)CC(=O)C2=C(C1)N(N1CCOCC1)C(N)=C(C#N)C2c1cccs1 (stereo not given),·,-11%,9%
CC(=O)Nc1ccccc1C(=O)C(=O)Nc1cccc(C(=O)N2CC(C)CC(C)C2)c1 (stereo not given),·,·,-10%
CCOc1ccc(C(OC(=O)c2ccco2)C(=O)NCc2ccc(C)cc2)cc1 (stereo not given),7,-23%,7%
Cc1ccc(N(CC(=O)Nc2ccccc2-c2ccccc2)S(=O)(=O)c2ccccc2)cc1,-2,-21%,-9%
COc1ccc2c(c1)CCCC21NC(=O)N(CC(=O)NC(=O)NCc2ccccc2)C1=O (stereo not given),·,·,-8%
O=C(NCc1ccccc1)c1ccc(C2SCC(=O)N2Cc2ccccc2)cc1 (stereo not given),17,10µM*,-6%
CCCc1nnc(NC(=O)c2ccc(N3C(=O)C4C5C=CC(C5)C4C3=O)cc2)s1 (stereo not given),4,-18%,-5%
O=C(CCNS(=O)(=O)c1ccc(Br)s1)NCc1ccccc1,·,·,-10%
Nn1c(Cc2cccc3ccccc23)nnc1SCc1ccccc1,·,13µM*,0%
CCOc1ccc(NC(=O)Nc2ccc3nsnc3c2)cc1,·,·,2%
O=C(Cn1cnc([N+](=O)[O-])n1)NC1CC1,·,·,0%
Cc1cnc(C(=O)Nc2ccc(C(=O)N3CCCCC3)cc2)cn1,-1,0.28µM*,-3%
C=CCNC(=S)NS(=O)(=O)c1cccs1,·,·,18µM*
CCOC(=O)N1CCC(N2C(=O)c3ccccc3C2Nc2ccccc2C)CC1 (stereo not given),-2,-3%,?
Cc1ccc(-n2c(-c3cccc(C)c3)n[nH]c2=S)cc1,-11,22µM*,2%
CN1c2ccccc2C(C)(C)C12C=Nc1c(ccc3ccccc13)O2 (stereo not given),21,-13%,-14%
O=c1c2c3c(sc2n(CCN2CCOCC2)c(=O)n1Cc1ccco1)CCCCC3,2,-14%,7.9µM*
COc1ccc2nc(NNC(=O)COc3ccccc3)sc2c1,·,·,20µM*
N#Cc1cccc(-c2ccc3ncnc(NC4CCNCC4)c3c2)c1,·,·,-12%
O=C(N/N=C/C=C\c1ccco1)c1cccs1,·,·,28µM*
CCCCC(=O)OCC(=O)c1[nH]c(C)c(C(C)=O)c1C,·,·,10%
O=C1c2ccccc2C(=O)N1CC#CCN1CCN(C(c2ccccc2)c2ccccc2)CC1,18,-11%,16µM*
CC1(C)CC(=O)C(C=NCCN2CCN(C3CC(=O)N(c4cccc(Br)c4)C3=O)CC2)=C(O)C1 (stereo not given),·,·,25µM*
COC(=O)c1cc(C)sc1NC(=O)c1cccnc1,-1,-13%,2%
SMILES,IMPase cell inh,HPGD inh,ALDH1A1 inh
Cc1nc([N+](=O)[O-])c(Sc2nc3ccccc3[nH]2)n1Cc1ccccc1,4,-4%,-8%
CCOC(=O)c1cc2sccc2n1CC(=O)N1CCCc2ccccc21,6,-22%,-4%
CCc1nc(NCCc2ccccn2)c2nnn(Cc3ccccc3F)c2n1,10,-9%,?
COc1ccc2c(c1)C1=C(CC2)C(c2ccc(C)cc2)NC(=S)N1 (stereo not given),·,·,0.4µM*
CCCC(=O)N(c1ccc(OCC)cc1)C1C=CS(=O)(=O)C1 (stereo not given),13,9%,6%
CN(C)c1nc(C(=O)NN)nc(N(C)C)n1,7,-6%,13µM*
Cc1[nH]n(-c2ccccc2)c(=O)c1C=Nc1cnc2ccccc2c1,-1,-9%,-7%
Cc1ccc(CN(Cc2ccccc2)C(=S)Nc2ccccc2C)o1,·,·,3%
N#Cc1cccc(NC(=O)N2CCC(c3nc4c(nnn4Cc4cccc(Cl)c4)c(=O)[nH]3)CC2)c1,4,10µM*,-2%
O=C(O)CC12CC3CC(C1)CC(n1cncn1)(C3)C2,·,·,5%
CC1(C)CC(=O)C2=C(C1)OC(c1cccs1)C(C#N)=C2N (stereo not given),5,-16%,11µM*
O=S(=O)(Nc1ccc(Cc2ccncc2)cc1)c1ccc(Br)s1,11,-23%,8%
Cn1c(=O)c2c(nc(Br)n2CC(=O)C23CC4CC(CC(C4)C2)C3)n(C)c1=O,2,-16%,11µM*
COc1ccc(N(CC(=O)N2CCN(c3ccc(Cl)cc3)CC2)S(=O)(=O)c2c(C)n[nH]c2C)cc1,·,·,3%
COc1cc2cc(CN(Cc3nnnn3Cc3ccccc3)CC3CCCO3)c(=O)[nH]c2cc1OC (stereo not given),0,?,?
O=C(Cn1nnc(-c2ccccc2Cl)n1)NCc1ccc2c(c1)OCO2,9,-11%,1%
CCOC(=O)c1c(-c2ccco2)csc1NC(=O)CSc1nnc(N)s1,-2,-18%,?
